A word on the AC50: it is the concentration giving half of the maximal activity seen.

Structures are written as SMILES. Inconclusive results are not listed. Active and inactive are the calls of the source. The calls were made as follows: active = hit-call score of the fitted dose curve at least 0.9, where 1 is the maximum; inconclusive = response in the unintended direction; inactive = score below 0.9.

The record followed here is PubChem BioAssay (EPA / NIEHS).

The target of test [1] is human Elastase, ELANE (gene 1991) (UniProt P08246). Nature of the test: NVS_ENZ_hElastase: NovaScreen (NVS) Enzymatic Assay for human Elastase (AID 2283153). An outline of the steps:
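Concentration-response to 50 uM max, run singly for chemicals passing a threshold (e.g., 30% inhibition) in a duplicate 25 uM single-point screen. Neutrophil-derived human elastase, absorbance read-out of enzyme activity at 1.5 h; DMSO baseline.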

Test [2] addresses Collagenase 3 (Homo sapiens) (UniProt P45452). Nature of the test: NVS_ENZ_hMMP13: NovaScreen (NVS) Enzymatic Assay for human Matrix Metalloproteinase-13 (MMP13) (AID 2283182). An outline of the steps: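 Recombinant MMP13 cleaving fluorescent substrate, cell-free, measured 1 h after dosing. Primary duplicate screen at 25 uM; actives tested in concentration-response up to 50 uM; loss of signal relative to DMSO.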

In test [3] the target is human Matrix Metalloproteinase-2 (MMP2), MMP2 (gene 4313) (UniProt P08253). Put plainly: NVS_ENZ_hMMP2: NovaScreen (NVS) Enzymatic Assay for human Matrix Metalloproteinase-2 (MMP2) (AID 2283184). The essentials:
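Compounds first screened in duplicate at a single 25 uM, with actives followed up in concentration series. Recombinant human MMP2 cleaves a fluorogenic substrate; fluorescence taken at 1 h, inhibition fitted relative to DMSO.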

Test [4] addresses Mitogen-activated protein kinase 3 (Homo sapiens) (UniProt P27361). Put plainly: NVS_ENZ_hMAPK3: NovaScreen (NVS) Enzymatic Assay for human Mitogen-Activated Protein Kinase 3 (MAPK 3) (AID 2283177). The essentials: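 Chemicals were first tested in duplicate at 25 uM, with hits re-run as concentration series (max 50 uM). Recombinant enzyme activity, measured 1 h post-dose in a cell-free format, was read by fluorescence/mobility shift relative to DMSO.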

The target of test [5] is human Casein Kinase 1-delta (CK1D), CSNK1D (gene 1453) (UniProt P48730). Nature of the test: NVS_ENZ_hCK1D: NovaScreen (NVS) Enzymatic Assay for human Casein Kinase 1-delta (CK1D) (AID 2283148). An outline of the steps: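 Recombinant human CK1-delta, cell-free; fluorescent substrate with electrophoretic mobility-shift separation of product, read 1 h after dosing. Single 25 uM duplicate screen, then concentration-response up to 50 uM; loss of signal vs DMSO.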

The target in test [6] is human c-Jun N-terminal Kinases (JNK2), MAPK9 (gene 5601) (UniProt P45984). Put plainly: NVS_ENZ_hJNK2: NovaScreen (NVS) Enzymatic Assay for human c-Jun N-terminal Kinases (JNK2) (AID 2283171). The essentials: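 Chemicals first tested in duplicate at 25 uM, then in singleton concentration series up to 50 uM, against extracted JNK2 enzyme. Activity loss read by fluorescence with mobility-shift separation 1 h post-dose; DMSO baseline.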

Test [7] addresses human Colony Stimulating Factor 1 Receptor (CSF1R), CSF1R (gene 1436) (UniProt P07333). Put plainly: NVS_ENZ_hCSF1R: NovaScreen (NVS) Enzymatic Assay for human Colony Stimulating Factor 1 Receptor (CSF1R) (AID 2283150). The essentials:
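Compounds screened in duplicate at 25 uM, then concentration-response (top 50 uM) for those passing threshold such as 30% inhibition; recombinant CSF1R activity measured 1 h post-dosing via fluorescent substrate/product mobility-shift separation, loss of signal versus DMSO.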

The target of test [8] is human Esterase Plasma (ES), BCHE (gene 590) (UniProt P06276). Nature of the test: NVS_ENZ_hES: NovaScreen (NVS) Enzymatic Assay for human Esterase Plasma (ES) (AID 2283157). An outline of the steps:
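Primary single-concentration screen at 25 uM in duplicate, then concentration-response to a 50 uM top dose. Human plasma esterase activity detected colorimetrically after 0.25 h incubation, with DMSO as baseline.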

In test [9] the target is Glycogen synthase kinase-3 beta (Homo sapiens) (UniProt P49841). Nature of the test: NVS_ENZ_hGSK3b: NovaScreen (NVS) Enzymatic Assay for human Glycogen Synthase Kinase-3 beta (GSK3b) (AID 2283165). An outline of the steps:
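Recombinant enzyme with specific fluorescent substrate, 1 h, product separated by electrophoretic mobility shift. Primary duplicate screen at 25 uM; actives (e.g. 30% inhibition) followed in singleton concentration-response to 50 uM. Signal loss fitted versus DMSO.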

For test [10], the target named is human Matrix Metalloproteinase-3 (MMP3), MMP3 (gene 4314) (UniProt P08254). Put plainly: NVS_ENZ_hMMP3: NovaScreen (NVS) Enzymatic Assay for human Matrix Metalloproteinase-3 (MMP3) (AID 2283185). The essentials: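 Fluorescent substrate turnover by recombinant MMP3 read after 1 h, signal loss scored against DMSO. Compounds first run in duplicate at 25 uM single dose, then actives confirmed by concentration series.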

Test [11] has as its target human Ephrin type-A Receptor 1 (EphA1), EPHA1 (gene 2041) (UniProt P21709). Put plainly: NVS_ENZ_hEphA1: NovaScreen (NVS) Enzymatic Assay for human Ephrin type-A Receptor 1 (EphA1) (AID 2283158).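 Also: activity is signal loss versus DMSO meaning EphA1 kinase inhibition.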 An outline of the steps:
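Cell-free enzymatic assay with recombinant EphA1 and fluorescent substrate; product separated by electrophoretic mobility shift, fluorescence intensity read 1 hour after dosing. Loss of signal versus DMSO baseline; primary duplicate screen at 25 uM, actives followed to 50 uM top concentration.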

Test [12] has as its target human Janus Kinase 2 (Jak2), JAK2 (gene 3717) (UniProt O60674). Put plainly: NVS_ENZ_hJak2: NovaScreen (NVS) Enzymatic Assay for human Janus Kinase 2 (Jak2) (AID 2283169). The essentials:
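Single-point duplicate screen at 25 uM, with hits run in concentration series to a 50 uM top dose. Substrate-product separation by mobility shift with fluorescence detection, 1 h post-dosing; DMSO baseline.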

Test [13] concerns the target human Dual Specificity Protein Phosphatase 3 (DUSP3), DUSP3 (gene 1845) (UniProt P51452). Nature of the test: NVS_ENZ_hDUSP3: NovaScreen (NVS) Enzymatic Assay for human Dual Specificity Protein Phosphatase 3 (DUSP3) (AID 2283152).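 Also: phosphatase activity of recombinant human DUSP3 on a fluorogenic substrate without cells.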 The essentials:
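Cell-free fluorescence-intensity enzyme activity assay with recombinant protein and substrate; loss of signal fitted relative to DMSO baseline. Primary screen in duplicate at 25 uM, actives then run in concentration series; measured 0 h after dosing.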

Test [14] has as its target human MAP Kinase-Activated Protein Kinase 2 (MAPKAPK2), MAPKAPK2 (gene 9261) (UniProt P49137). Nature of the test: NVS_ENZ_hMAPKAPK2: NovaScreen (NVS) Enzymatic Assay for human MAP Kinase-Activated Protein Kinase 2 (MAPKAPK2) (AID 2283178). The essentials:
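Chemicals screened in duplicate at 25 uM, then to 50 uM top concentration in concentration-response, against recombinant human MAPKAPK2; substrate conversion read 1 hr post-dosing by fluorescence after electrophoretic mobility-shift separation, loss-of-signal relative to DMSO.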

In test [15] the target is human Mitogen- and Stress-activated Protein Kinase-1 (Msk1), RPS6KA5 (gene 9252) (UniProt O75582). Nature of the test: NVS_ENZ_hMsk1: NovaScreen (NVS) Enzymatic Assay for human Mitogen- and Stress-activated Protein Kinase-1 (Msk1) (AID 2283187). An outline of the steps:
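Chemicals first run in duplicate at 25 uM, with actives followed up in singleton concentration series to 50 uM maximum. Enzyme activity came from substrate/product mobility-shift separation with fluorescence detection after 1 h incubation of the recombinant protein.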

Chain of Mitogen-activated protein kinase 3 (Homo sapiens) (P27361 whole entry, looked up): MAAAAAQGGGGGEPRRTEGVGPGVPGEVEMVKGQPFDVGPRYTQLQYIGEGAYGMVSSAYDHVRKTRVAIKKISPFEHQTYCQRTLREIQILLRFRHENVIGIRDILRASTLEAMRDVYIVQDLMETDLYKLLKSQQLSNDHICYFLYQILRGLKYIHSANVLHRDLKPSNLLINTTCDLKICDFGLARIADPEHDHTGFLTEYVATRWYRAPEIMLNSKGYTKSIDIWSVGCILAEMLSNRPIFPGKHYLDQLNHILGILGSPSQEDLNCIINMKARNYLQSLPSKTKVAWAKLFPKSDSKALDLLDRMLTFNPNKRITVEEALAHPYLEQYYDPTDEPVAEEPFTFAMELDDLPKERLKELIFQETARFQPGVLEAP
Chain of human Esterase Plasma (ES), BCHE (gene 590) (P06276 whole entry, looked up): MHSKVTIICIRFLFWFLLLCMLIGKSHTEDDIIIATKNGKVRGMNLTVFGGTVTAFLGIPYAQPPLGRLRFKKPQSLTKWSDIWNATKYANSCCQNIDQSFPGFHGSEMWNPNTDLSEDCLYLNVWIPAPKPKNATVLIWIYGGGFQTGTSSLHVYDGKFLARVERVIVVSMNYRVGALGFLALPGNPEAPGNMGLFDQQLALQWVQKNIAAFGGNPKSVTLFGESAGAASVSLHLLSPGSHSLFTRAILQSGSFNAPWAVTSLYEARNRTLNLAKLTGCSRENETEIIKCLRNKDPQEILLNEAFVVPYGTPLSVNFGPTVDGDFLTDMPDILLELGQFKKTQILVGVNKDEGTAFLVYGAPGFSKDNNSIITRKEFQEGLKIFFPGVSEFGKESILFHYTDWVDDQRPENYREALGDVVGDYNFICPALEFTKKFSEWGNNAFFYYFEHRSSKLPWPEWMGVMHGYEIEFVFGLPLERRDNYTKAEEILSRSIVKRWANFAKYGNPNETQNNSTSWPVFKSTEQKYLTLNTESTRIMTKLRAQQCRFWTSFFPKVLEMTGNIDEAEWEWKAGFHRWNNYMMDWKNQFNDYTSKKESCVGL
Chain of Glycogen synthase kinase-3 beta (Homo sapiens) (P49841 whole entry, looked up): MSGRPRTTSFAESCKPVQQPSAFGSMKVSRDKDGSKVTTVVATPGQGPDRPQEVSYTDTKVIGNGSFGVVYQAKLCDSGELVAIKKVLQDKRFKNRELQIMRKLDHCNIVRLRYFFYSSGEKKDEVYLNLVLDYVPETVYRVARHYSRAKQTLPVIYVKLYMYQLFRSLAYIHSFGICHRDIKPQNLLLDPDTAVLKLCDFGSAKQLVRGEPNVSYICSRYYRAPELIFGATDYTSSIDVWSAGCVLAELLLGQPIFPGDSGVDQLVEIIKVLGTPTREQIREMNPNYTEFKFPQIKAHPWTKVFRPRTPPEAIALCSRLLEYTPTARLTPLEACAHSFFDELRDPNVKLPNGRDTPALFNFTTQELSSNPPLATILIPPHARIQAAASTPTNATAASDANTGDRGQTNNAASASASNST
Chain of human c-Jun N-terminal Kinases (JNK2), MAPK9 (gene 5601) (P45984 whole entry, looked up): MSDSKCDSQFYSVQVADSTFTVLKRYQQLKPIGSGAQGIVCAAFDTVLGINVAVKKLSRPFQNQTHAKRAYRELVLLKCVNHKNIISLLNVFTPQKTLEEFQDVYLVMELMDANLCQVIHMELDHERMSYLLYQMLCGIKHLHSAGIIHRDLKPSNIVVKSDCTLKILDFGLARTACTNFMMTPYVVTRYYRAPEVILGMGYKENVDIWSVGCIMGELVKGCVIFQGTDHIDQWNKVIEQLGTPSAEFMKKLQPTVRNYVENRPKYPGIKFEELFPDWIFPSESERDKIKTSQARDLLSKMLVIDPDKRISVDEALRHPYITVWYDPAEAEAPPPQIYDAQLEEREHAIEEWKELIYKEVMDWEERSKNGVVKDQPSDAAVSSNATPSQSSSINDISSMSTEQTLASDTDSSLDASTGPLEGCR
Chain of human Matrix Metalloproteinase-3 (MMP3), MMP3 (gene 4314) (P08254 whole entry, looked up): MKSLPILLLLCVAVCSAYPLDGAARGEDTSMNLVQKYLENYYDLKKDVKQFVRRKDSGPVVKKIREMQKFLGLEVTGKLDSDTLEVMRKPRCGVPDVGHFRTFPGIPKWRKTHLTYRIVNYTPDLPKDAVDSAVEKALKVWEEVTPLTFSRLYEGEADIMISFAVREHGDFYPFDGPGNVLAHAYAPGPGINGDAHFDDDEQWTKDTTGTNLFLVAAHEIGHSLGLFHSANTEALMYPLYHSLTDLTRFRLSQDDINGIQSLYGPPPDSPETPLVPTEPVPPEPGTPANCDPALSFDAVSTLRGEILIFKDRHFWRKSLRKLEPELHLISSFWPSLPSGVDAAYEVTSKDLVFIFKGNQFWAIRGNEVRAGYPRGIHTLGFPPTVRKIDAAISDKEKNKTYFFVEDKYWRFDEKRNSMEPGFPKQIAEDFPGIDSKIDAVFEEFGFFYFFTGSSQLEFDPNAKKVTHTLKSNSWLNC
Chain of human Colony Stimulating Factor 1 Receptor (CSF1R), CSF1R (gene 1436) (P07333 whole entry, looked up): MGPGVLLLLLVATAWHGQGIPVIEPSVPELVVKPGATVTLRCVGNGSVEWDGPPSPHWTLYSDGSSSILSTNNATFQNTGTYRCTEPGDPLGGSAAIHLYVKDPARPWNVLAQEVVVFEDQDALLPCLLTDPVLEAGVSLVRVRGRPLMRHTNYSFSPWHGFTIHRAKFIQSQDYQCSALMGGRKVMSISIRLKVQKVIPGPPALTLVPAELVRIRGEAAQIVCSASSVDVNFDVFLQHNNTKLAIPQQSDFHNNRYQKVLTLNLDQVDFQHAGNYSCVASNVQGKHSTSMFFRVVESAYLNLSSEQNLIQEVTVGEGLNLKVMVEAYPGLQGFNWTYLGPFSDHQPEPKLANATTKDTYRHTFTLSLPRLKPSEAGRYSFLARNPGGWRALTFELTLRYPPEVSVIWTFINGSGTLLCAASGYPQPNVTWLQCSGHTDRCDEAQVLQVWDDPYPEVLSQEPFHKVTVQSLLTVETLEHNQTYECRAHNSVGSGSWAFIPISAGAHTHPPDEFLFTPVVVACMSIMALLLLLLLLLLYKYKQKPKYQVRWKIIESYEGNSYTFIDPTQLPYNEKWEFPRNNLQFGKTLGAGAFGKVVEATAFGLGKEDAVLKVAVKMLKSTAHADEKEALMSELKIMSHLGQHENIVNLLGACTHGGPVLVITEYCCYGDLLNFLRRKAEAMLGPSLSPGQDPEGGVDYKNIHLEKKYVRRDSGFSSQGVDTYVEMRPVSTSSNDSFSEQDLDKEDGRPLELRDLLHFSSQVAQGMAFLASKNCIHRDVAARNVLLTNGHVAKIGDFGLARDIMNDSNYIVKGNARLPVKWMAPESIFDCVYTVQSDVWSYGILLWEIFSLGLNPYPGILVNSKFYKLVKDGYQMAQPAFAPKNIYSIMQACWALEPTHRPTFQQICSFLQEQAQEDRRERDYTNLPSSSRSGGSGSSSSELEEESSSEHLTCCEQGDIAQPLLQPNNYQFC
Chain of human Casein Kinase 1-delta (CK1D), CSNK1D (gene 1453) (P48730 whole entry, looked up): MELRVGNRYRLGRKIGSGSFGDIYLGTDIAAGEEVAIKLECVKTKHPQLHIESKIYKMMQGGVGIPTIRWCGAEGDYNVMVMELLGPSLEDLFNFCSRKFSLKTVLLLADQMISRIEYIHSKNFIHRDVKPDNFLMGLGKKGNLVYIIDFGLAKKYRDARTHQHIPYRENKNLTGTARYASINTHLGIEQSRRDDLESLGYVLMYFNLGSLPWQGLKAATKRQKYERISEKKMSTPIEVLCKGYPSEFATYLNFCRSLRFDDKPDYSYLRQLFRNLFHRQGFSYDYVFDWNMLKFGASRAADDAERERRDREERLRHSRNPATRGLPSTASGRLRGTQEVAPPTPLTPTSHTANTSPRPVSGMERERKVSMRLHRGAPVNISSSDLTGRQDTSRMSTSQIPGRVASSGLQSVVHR
Chain of human Janus Kinase 2 (Jak2), JAK2 (gene 3717) (O60674 whole entry, looked up): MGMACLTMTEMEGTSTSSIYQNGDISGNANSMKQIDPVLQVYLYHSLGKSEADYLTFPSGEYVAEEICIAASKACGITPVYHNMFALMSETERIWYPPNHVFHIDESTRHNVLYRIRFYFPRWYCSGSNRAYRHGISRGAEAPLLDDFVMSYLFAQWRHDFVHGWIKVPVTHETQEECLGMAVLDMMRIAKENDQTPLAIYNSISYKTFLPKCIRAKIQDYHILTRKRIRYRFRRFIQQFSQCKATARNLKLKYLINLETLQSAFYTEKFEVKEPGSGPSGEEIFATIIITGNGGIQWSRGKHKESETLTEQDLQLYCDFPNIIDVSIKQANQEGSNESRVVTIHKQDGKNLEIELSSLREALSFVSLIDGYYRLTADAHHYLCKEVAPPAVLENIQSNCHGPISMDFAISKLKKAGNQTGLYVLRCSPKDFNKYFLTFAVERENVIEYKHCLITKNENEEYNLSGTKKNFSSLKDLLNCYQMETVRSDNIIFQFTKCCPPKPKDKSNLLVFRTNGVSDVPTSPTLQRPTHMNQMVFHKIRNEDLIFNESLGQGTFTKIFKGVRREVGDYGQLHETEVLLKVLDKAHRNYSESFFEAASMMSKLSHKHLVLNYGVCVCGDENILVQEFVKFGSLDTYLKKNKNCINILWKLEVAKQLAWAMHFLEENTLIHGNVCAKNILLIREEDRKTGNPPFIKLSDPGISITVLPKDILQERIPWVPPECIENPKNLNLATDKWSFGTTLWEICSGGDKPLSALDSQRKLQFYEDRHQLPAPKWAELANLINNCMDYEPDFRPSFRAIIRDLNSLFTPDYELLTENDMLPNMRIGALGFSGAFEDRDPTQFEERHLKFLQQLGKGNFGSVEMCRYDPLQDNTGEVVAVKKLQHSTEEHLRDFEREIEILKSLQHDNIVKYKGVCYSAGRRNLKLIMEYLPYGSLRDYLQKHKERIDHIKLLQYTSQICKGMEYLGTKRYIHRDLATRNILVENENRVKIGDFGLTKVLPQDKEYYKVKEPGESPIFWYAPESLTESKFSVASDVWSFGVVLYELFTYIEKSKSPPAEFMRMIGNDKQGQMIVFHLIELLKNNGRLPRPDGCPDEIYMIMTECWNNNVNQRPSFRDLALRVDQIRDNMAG
Chain of human Dual Specificity Protein Phosphatase 3 (DUSP3), DUSP3 (gene 1845) (P51452 whole entry, looked up): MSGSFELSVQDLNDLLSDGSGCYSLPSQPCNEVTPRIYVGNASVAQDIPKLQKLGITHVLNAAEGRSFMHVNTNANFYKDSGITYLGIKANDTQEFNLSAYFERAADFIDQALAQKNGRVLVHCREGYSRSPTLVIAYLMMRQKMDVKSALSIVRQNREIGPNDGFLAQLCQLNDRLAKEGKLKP

For the compound `CCCCC(CC)COC(=O)c1ccc(C(=O)OCC(CC)CCCC)cc1` (stereo unspecified), the outcome in test [1], in test [2] and in [3] was inactive.

`CCCCC(CC)COC(=O)CCCCCCCCC(=O)OCC(CC)CCCC` (stereo unspecified): the AC50 in test [1] is 23.4 µM (active). Further, in test [4], the call was inactive.

Regarding `Cn1c(=O)cc(Oc2ccc(F)cc2F)c2cnc(NCC(C)(C)O)nc21`, the AC50 in test [5] was 0.0119 µM (active); in test [6], 0.00703 µM (active); in [4], 34.6 µM (active).

For `CCN(C(=O)c1cc(C)cc(OC[C@H](C)Nc2ccncc2)c1)C(C)C`, the outcome in test [7] and in test [9] was inactive. The AC50 in test [8] is 11.8 µM (active).

`O=C(O)CCN(C1(C(=O)NO)CCCC1)S(=O)(=O)c1ccc(Oc2ccc(F)cc2)cc1`: in [5], the compound was classed as inactive. The values for the AC50 in test [2], in test [3] and in test [10] were 0.0041 µM (active), 0.0139 µM (active) and 8.47 µM (active), respectively.

Regarding `COc1ccc2sc(C(=O)Nc3nnn[nH]3)c(OC(C)C)c2c1`, the AC50 is 0.385 µM (active) in test [5], 1.42 µM (active) in [9], 8.74 µM (active) in test [12] and 46.7 µM (active) in [10]. The compound was classed as inactive in [7], in test [1] and in test [11].

Consider `Oc1ccc2c(c1)-c1ccccc1C2`, for which the half-maximal activity concentration (AC50) in [1] was 23 µM (active). The compound was classed as inactive in [8].

Consider `COc1ccc(/C=C/S(=O)(=O)NC(=O)c2ccc(C)cc2Cl)cc1`, for which the AC50 in test [5] is 30.5 µM (active). In addition, in test [11], the result was inactive.

`O=C(O)c1cc(N=Nc2ccc(S(=O)(=O)Nc3ccccn3)cc2)ccc1O`: the result in test [7], in test [11], in test [9], in test [12], in [6] and in test [14] was inactive. Besides, in test [3], the call was inactive. The AC50 in [13] was 14 µM (active); in [2] it was 19.5 µM (active).

Regarding `Nc1ccc(Nc2ccccc2)cc1`, the AC50 in test [13] is 7.11 µM (active); in [8] it was 29.8 µM (active); in test [2], 5.61 µM (active). Further, the compound was called inactive in [14].

In the case of `O=C(O)c1cccc(N(Cc2cccnc2)c2ccc(OC(F)F)c(OC(F)F)c2)c1`, the values for the AC50 in [5] and in test [6] were 10.9 µM (active) and 4.96 µM (active), respectively. Further, in test [4], the compound was called inactive.

Regarding `CCC(C)(C)C(=O)O[C@H]1C[C@@H](C)C=C2C=C[C@H](C)[C@H](CC[C@@H]3C[C@@H](O)CC(=O)O3)[C@H]21`, in test [13], the AC50 was 12.1 µM (active). Further, the compound was classed as inactive in test [1] and in test [8].

As for `CN(C)c1ccc(N=NS(=O)(=O)O)cc1`, the compound was called inactive in test [5], in test [7], in [11] and in [9].

As to `CC[C@H]1CC[C@H](NCc2cc3c(cc2OC)[C@H]2C[C@H]2C(=O)N3C)[C@H](c2ccccc2)N1`, the AC50 in test [8] is 17.3 µM (active). For the same compound, the call in test [12] was inactive.

Take `COC(=O)c1c(Cl)c(Cl)c(C(=O)OC)c(Cl)c1Cl`: the compound was called inactive in [8].

Turning to `CC(C)CCO`, the outcome in test [11] and in [10] was inactive.

With `CC/C(=C\C(=N/O)C(N)=O)C(C)[N+](=O)[O-]` (stereo unspecified), the call in [11] was inactive.

As for `CC(C)c1cccc(C(C)C)c1N1C(=O)c2ccc(O)cc2C1=O`, the call in test [15] was inactive.
